# Source: article PMC7862700, “An all-to-all approach to the identification of sequence-specific readers for epigenetic DNA modifications on cytosine”
# Key:
# Experiment in all cases: DAPPL (digital affinity profiling via proximity ligation, sequencing); 10 mM Tris-HCl pH 7.5, 50 mM NaCl, 1 mM DTT, 4% glycerol, room temperature, 30 min; GST-TFs on glutathione beads, 16-mer random dsDNA library, 0.1% formaldehyde crosslink after washing; high values mean tight binding
# [1] = molecular target: T1, FLI1 (Homo sapiens, UniProt Q01543 1-452); details: protein: recombinant; tags: N-terminal GST; dsDNA, one strand shown
# T1 sequence: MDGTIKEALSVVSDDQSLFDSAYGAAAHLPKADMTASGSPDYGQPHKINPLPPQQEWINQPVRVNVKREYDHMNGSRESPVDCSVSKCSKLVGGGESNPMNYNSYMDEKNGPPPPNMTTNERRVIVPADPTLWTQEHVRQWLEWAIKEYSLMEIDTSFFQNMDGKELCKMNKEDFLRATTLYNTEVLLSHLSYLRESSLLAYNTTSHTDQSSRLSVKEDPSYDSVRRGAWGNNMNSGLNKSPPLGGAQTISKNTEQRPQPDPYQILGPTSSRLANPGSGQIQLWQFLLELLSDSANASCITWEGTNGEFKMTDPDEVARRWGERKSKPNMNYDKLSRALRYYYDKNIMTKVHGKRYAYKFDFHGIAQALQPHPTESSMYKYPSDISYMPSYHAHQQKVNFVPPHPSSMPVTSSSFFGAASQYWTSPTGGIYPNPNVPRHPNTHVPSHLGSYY
# In short: (§1)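 Beads coated with glutathione captured GST-fused human transcription factors that had been expressed in yeast, and the factors were then given DNA barcodes and pooled with a tag-only sample. The pools were incubated with 200 nmole of a random double-stranded 16-mer DNA library in Tris/NaCl/DTT/glycerol buffer for 30 min at room temperature, washed, crosslinked with 0.1% formaldehyde and proximity-ligated with BsaI/T4 ligase at 37 °C for 1 h. PCR amplification and Illumina NextSeq500 sequencing came last. Binding signal is each hexamer's read frequency for a factor divided by its frequency for the tag-only sample.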
# [2] = molecular target: T2, ELK1 (Homo sapiens, UniProt P19419 1-428); details: protein: recombinant; tags: N-terminal GST; dsDNA, one strand shown
# T2 sequence: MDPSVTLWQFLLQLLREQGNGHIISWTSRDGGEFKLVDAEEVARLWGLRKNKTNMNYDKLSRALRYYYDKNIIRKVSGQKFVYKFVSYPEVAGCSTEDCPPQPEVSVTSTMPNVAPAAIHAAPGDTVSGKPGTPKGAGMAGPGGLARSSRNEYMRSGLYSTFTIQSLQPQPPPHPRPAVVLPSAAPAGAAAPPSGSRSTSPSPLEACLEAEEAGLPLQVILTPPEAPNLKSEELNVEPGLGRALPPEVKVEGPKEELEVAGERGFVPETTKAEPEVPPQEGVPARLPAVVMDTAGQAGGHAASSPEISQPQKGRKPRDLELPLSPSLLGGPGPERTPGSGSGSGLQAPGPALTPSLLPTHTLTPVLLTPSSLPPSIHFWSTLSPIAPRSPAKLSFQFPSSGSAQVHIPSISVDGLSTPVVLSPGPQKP
# In short: as §1
# [3] = molecular target: T3, GABPA (Homo sapiens, UniProt Q06546 1-454); details: protein: recombinant; tags: N-terminal GST; dsDNA, one strand shown
# T3 sequence: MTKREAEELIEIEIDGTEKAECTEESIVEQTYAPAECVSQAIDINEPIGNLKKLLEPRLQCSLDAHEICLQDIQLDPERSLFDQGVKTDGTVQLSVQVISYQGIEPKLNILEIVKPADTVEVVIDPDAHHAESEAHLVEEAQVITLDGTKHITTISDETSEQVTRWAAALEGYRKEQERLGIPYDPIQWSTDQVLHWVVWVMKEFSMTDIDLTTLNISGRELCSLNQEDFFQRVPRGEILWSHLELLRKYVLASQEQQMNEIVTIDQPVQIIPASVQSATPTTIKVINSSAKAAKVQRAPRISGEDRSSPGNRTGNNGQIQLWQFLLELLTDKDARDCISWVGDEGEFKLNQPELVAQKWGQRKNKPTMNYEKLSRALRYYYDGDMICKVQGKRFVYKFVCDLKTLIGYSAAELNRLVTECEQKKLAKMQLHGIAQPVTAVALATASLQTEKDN
# In short: as §1
# [4] = molecular target: T4, ERG (Homo sapiens, UniProt P11308 1-479); details: protein: recombinant; tags: N-terminal GST; dsDNA, one strand shown
# T4 sequence: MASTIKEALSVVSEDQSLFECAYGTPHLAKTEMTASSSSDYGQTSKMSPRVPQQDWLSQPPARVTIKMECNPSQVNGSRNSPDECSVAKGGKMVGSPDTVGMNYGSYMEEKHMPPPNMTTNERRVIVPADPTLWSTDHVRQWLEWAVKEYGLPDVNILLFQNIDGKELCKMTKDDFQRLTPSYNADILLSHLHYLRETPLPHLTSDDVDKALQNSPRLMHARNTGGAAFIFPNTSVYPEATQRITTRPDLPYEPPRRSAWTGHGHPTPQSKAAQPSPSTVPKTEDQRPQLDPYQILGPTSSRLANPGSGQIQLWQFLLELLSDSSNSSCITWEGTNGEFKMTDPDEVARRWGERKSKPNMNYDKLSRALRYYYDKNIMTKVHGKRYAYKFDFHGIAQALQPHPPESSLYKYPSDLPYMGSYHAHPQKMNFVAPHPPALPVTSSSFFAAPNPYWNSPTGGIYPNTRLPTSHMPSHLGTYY
# In short: as §1
# [5] = molecular target: ELF1 (Homo sapiens, UniProt P32519 1-619); details: protein: recombinant; tags: N-terminal GST; dsDNA, one strand shown
# Chain of ELF1 (P32519 whole entry): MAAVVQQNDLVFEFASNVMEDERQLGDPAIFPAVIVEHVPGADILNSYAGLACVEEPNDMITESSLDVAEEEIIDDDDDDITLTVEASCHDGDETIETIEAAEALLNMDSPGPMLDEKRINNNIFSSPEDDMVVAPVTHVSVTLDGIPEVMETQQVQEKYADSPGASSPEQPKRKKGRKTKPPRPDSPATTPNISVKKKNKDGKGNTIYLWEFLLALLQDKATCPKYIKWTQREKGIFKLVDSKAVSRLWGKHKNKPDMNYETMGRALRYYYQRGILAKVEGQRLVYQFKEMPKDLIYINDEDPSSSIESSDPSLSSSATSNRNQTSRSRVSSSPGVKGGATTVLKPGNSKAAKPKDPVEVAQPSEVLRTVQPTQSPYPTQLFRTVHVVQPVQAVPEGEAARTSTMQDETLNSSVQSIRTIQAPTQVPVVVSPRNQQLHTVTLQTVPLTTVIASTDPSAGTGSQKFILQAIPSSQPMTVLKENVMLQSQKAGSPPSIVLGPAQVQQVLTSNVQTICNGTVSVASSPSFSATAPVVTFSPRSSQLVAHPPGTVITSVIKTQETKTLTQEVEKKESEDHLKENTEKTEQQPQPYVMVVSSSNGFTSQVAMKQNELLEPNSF
# In short: as §1
# [6] = molecular target: T5, EHF (Homo sapiens, UniProt Q9NZC4 1-300); details: protein: recombinant; tags: N-terminal GST; dsDNA, one strand shown
# T5 sequence: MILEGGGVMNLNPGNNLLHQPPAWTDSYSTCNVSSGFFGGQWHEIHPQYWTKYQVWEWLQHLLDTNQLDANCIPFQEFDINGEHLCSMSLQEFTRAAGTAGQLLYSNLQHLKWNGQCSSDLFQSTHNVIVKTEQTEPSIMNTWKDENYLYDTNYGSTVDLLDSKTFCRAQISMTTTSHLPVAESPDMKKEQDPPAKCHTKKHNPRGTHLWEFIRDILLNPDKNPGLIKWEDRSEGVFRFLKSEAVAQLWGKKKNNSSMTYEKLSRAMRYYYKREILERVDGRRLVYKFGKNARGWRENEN
# In short: as §1
# [7] = molecular target: SPI1 (Homo sapiens, UniProt P17947 1-270); details: protein: recombinant; tags: N-terminal GST; dsDNA, one strand shown
# In short: as §1
# [8] = molecular target: SPIB (Homo sapiens, UniProt Q01892 1-262); details: protein: recombinant; tags: N-terminal GST; dsDNA, one strand shown
# Chain of SPIB (Q01892 whole entry): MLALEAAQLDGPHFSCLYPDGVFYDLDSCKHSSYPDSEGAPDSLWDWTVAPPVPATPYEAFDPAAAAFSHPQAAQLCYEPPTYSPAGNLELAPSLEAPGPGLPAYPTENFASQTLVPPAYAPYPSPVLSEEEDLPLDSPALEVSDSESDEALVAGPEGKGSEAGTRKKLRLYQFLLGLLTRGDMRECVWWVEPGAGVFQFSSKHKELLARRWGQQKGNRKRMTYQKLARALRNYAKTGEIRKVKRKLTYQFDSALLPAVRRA
# In short: as §1
# [9] = molecular target: T6, ELK3 (Homo sapiens, UniProt P41970 1-407); details: protein: recombinant; tags: N-terminal GST; dsDNA, one strand shown
# T6 sequence: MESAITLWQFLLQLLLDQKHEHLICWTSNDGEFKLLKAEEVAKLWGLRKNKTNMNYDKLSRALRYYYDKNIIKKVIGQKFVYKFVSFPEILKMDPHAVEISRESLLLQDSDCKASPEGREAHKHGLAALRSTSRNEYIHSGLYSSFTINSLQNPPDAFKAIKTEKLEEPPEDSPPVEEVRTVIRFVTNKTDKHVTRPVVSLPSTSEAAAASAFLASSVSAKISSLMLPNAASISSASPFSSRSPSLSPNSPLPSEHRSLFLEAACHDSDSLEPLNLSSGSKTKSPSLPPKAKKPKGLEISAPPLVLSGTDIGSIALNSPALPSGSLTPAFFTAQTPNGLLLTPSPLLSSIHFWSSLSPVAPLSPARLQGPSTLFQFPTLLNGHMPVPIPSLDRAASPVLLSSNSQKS
# In short: as §1
# [10] = molecular target: T7, FEV (Homo sapiens, UniProt Q99581 1-238); details: protein: recombinant; tags: N-terminal GST; dsDNA, one strand shown
# T7 sequence: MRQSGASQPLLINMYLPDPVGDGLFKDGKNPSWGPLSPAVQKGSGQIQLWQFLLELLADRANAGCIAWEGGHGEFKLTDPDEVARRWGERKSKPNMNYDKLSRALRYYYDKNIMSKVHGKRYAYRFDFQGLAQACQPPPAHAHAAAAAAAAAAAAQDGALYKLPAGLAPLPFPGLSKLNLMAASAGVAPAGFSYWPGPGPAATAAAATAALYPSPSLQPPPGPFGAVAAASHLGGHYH
# In short: as §1
# [11] = molecular target: ETV5 (Homo sapiens, UniProt P41161 1-510); details: protein: recombinant; tags: N-terminal GST; dsDNA, one strand shown
# Chain of ETV5 (P41161 whole entry): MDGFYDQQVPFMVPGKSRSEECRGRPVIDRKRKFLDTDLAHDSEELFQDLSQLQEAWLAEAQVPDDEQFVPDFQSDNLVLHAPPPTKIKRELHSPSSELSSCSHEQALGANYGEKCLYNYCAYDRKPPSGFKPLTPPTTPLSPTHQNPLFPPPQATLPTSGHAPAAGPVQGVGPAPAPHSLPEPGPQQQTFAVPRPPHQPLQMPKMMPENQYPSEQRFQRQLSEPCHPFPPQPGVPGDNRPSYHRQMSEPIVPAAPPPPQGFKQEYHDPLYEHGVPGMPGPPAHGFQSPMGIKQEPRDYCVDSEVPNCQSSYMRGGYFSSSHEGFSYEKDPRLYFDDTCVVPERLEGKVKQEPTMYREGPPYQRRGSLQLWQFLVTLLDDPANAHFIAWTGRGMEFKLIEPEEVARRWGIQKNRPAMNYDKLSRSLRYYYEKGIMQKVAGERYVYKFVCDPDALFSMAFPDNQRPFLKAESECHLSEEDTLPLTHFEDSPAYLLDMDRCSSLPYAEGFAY
# In short: as §1
# [12] = molecular target: HSF1 (Homo sapiens, UniProt Q00613 1-529); details: protein: recombinant; tags: N-terminal GST; chain copies: 3; dsDNA, one strand shown
# Chain of HSF1 (Q00613 whole entry): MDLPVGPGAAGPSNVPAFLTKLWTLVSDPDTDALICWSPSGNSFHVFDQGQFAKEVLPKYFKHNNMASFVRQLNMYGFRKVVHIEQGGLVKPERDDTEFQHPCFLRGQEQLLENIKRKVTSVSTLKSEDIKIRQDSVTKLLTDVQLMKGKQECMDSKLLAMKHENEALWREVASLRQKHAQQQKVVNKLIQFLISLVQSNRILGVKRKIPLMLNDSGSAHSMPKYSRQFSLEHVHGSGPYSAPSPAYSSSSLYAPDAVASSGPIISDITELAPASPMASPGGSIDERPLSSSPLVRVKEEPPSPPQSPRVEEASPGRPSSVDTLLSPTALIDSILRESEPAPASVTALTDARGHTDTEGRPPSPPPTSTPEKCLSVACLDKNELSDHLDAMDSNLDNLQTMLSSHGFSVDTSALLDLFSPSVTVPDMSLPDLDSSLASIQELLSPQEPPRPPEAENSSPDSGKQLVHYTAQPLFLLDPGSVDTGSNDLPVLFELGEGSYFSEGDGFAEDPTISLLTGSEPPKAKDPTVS
# In short: as §1
# [13] = molecular target: T8, SPIC (Homo sapiens, UniProt Q8N5J4 1-248); details: protein: recombinant; tags: N-terminal GST; dsDNA, one strand shown
# T8 sequence: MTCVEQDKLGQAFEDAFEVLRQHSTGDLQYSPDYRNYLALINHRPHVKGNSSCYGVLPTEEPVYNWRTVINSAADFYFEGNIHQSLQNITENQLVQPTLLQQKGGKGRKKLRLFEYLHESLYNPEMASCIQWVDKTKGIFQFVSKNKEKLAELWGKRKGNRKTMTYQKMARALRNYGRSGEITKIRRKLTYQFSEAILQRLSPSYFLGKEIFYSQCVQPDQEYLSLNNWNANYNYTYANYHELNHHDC
# In short: as §1
# [14] = molecular target: ELF4 (Homo sapiens, UniProt Q99607 1-663); details: protein: recombinant; tags: N-terminal GST; dsDNA, one strand shown
# Chain of ELF4 (Q99607 whole entry): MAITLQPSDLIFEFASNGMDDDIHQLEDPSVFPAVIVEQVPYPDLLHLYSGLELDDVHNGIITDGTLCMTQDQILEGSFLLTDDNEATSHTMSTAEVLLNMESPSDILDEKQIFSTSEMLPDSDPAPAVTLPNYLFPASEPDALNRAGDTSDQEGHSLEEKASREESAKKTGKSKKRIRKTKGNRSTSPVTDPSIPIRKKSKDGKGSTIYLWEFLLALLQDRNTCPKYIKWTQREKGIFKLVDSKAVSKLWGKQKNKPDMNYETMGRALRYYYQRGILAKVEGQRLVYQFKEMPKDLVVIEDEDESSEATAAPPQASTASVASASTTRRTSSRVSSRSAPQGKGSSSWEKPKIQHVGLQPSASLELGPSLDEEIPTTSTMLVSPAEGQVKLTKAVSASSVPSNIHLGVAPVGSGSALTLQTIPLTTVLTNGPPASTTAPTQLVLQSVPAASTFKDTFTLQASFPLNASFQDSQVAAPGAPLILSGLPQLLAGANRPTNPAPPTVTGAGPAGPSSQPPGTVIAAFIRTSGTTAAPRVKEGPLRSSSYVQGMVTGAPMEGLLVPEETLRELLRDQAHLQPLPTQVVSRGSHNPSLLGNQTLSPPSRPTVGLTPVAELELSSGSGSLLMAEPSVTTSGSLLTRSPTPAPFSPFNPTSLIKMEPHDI
# In short: as §1
# [15] = molecular target: T9, ELK4 (Homo sapiens, UniProt P28324-2 1-405); details: protein: recombinant; tags: N-terminal GST; dsDNA, one strand shown
# T9 sequence: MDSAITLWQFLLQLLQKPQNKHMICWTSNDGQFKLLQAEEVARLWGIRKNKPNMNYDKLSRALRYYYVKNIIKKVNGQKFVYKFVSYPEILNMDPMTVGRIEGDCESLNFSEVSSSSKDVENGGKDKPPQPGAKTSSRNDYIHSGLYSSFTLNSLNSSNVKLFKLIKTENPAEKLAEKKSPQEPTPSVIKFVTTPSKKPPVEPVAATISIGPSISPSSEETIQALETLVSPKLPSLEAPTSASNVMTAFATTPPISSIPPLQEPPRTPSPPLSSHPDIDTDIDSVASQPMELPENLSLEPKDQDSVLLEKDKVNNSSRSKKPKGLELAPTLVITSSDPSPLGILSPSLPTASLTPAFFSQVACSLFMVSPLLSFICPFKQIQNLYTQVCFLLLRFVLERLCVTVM
# In short: as §1
# [16] = molecular target: T10, ETV2 (Homo sapiens, UniProt O00321 1-342); details: protein: recombinant; tags: N-terminal GST; dsDNA, one strand shown
# T10 sequence: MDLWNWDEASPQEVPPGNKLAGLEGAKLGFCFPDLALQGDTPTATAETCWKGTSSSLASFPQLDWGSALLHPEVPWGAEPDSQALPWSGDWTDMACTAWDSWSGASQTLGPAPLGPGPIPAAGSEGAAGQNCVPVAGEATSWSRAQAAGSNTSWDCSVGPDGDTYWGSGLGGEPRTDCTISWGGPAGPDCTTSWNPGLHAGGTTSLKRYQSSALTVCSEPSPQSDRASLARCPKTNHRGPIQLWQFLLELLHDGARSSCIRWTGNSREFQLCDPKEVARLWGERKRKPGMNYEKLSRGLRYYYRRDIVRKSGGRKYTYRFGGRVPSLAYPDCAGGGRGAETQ
# In short: as §1
# [17] = molecular target: T11, ELF3 (Homo sapiens, UniProt P78545 1-371); details: protein: recombinant; tags: N-terminal GST; dsDNA, one strand shown
# T11 sequence: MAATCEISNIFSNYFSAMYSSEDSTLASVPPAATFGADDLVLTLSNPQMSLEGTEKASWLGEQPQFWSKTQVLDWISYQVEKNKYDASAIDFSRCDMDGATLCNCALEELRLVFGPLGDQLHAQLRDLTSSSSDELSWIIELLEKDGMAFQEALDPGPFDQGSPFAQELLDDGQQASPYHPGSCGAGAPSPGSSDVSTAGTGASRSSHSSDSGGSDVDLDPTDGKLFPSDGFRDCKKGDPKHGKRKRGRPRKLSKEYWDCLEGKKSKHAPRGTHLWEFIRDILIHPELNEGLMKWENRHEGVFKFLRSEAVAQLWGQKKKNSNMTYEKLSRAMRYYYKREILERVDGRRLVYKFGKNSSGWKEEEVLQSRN
# In short: as §1
# [18] = molecular target: CRX (Homo sapiens, UniProt O43186 1-299); details: protein: recombinant; tags: N-terminal GST; dsDNA, one strand shown
# Chain of CRX (O43186 whole entry): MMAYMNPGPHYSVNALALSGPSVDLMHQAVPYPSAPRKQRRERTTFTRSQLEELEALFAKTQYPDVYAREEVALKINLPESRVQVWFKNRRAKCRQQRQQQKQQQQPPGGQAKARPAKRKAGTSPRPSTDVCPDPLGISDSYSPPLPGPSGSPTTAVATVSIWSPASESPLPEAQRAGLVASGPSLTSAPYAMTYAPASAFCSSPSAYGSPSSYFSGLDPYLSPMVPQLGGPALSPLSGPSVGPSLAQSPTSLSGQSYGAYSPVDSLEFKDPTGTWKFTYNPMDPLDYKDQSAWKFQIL
# In short: as §1
# [19] = molecular target: ETV1 (Homo sapiens, UniProt P50549 1-477); details: protein: recombinant; tags: N-terminal GST; dsDNA, one strand shown
# Chain of ETV1 (P50549 whole entry): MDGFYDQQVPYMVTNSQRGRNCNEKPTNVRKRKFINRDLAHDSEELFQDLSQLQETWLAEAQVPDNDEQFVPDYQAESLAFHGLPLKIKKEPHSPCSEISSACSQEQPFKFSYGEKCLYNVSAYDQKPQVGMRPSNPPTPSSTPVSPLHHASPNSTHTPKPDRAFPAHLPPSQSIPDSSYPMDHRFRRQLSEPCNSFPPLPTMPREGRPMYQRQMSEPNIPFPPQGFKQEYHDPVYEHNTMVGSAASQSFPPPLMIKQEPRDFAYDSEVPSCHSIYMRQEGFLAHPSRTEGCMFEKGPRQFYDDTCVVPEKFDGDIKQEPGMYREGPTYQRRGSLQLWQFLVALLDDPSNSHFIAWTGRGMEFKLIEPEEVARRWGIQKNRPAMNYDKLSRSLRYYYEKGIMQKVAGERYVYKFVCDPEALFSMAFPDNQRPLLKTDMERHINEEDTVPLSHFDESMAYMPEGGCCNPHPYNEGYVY
# In short: as §1
sequence,measurement,setting,value
CTTGCG,binding signal,[1],"1.44 fold enrichment (6-mer frequency, TF over GST control)"
same,binding signal,[2],"1.42 fold enrichment (6-mer frequency, TF over GST control)"
same,binding signal,[3],"1.32 fold enrichment (6-mer frequency, TF over GST control)"
same,binding signal,[4],"1.35 fold enrichment (6-mer frequency, TF over GST control)"
same,binding signal,[5],"1.39 fold enrichment (6-mer frequency, TF over GST control)"
same,binding signal,[6],"1.41 fold enrichment (6-mer frequency, TF over GST control)"
same,binding signal,[7],"1.34 fold enrichment (6-mer frequency, TF over GST control)"
same,binding signal,[8],"1.4 fold enrichment (6-mer frequency, TF over GST control)"
same,binding signal,[9],"1.44 fold enrichment (6-mer frequency, TF over GST control)"
same,binding signal,[10],"1.32 fold enrichment (6-mer frequency, TF over GST control)"
same,binding signal,[11],"1.36 fold enrichment (6-mer frequency, TF over GST control)"
same,binding signal,[12],"1.26 fold enrichment (6-mer frequency, TF over GST control)"
same,binding signal,[13],"1.3 fold enrichment (6-mer frequency, TF over GST control)"
same,binding signal,[14],"1.27 fold enrichment (6-mer frequency, TF over GST control)"
same,binding signal,[15],"1.51 fold enrichment (6-mer frequency, TF over GST control)"
same,binding signal,[16],"1.29 fold enrichment (6-mer frequency, TF over GST control)"
same,binding signal,[17],"1.46 fold enrichment (6-mer frequency, TF over GST control)"
same,binding signal,[18],"1.13 fold enrichment (6-mer frequency, TF over GST control)"
same,binding signal,[19],"1.41 fold enrichment (6-mer frequency, TF over GST control)"
